# A selection: hits, their analogues and other compounds. The true share with any hit is near 2.1%.
# SMARCA2 act: SMARCA2 (BRM) function activators, primary screen, cell-based, luminescence, high throughput. activation, % at 9.1 µM. MG213 cells, MMTV-luciferase reporter, dexamethasone, overnight. hit rate 1% among 370,000; in the data active = activation above about 7.8%;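 also: 0% = vehicle wells and 100% = reference activator wells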
# bovine MsrA act: bovine MsrA enzyme activators, primary screen, biochemical, absorbance, HTS; Methionine sulfoxide reductase A (Bos taurus); purified bovine MsrA, absorbance read-out; activation, % at 10.6 µM; hit rate 0.3% among 360,000; in the data active = activation above about 7.5%;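 also: 0% = vehicle and 100% = reference activator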
# MsrA inh: bovine MsrA enzyme inhibitors, primary screen, biochemical, absorbance, HTS. AID 651718, 2012. hit rate 0.75% among 360,000. purified bovine MsrA, absorbance read-out. inhibition, % at 15.5 µM; in the data active = inhibition above about 4.5%;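 also: 0% = vehicle wells with enzyme and 100% = reference inhibitor wells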
# ABCB6 inh MLPCN: ABCB6 transporter inhibitors, primary screen, K562-ABCB6 cells, flow cytometry, MLPCN library; K562-ABCB6 porphyrin accumulation, 1 h; hits give low values; AID 602162, 2011; hit rate 0.19% among 360,000; fluorescence ratio to DMSO, % at 10 µM; ATP-binding cassette sub-family B member 6 (Homo sapiens), Q9NP58;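 active = fluorescence ratio to DMSO below 75%, the collection mean minus 3 SD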;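 also: signal is porphyrin accumulated inside mitochondria; 100% equals median channel fluorescence of DMSO control wells; lower ratio means ABCB6 inhibition with less porphyrin fluorescence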
# Target sequence (Q9NP58 whole entry, looked up): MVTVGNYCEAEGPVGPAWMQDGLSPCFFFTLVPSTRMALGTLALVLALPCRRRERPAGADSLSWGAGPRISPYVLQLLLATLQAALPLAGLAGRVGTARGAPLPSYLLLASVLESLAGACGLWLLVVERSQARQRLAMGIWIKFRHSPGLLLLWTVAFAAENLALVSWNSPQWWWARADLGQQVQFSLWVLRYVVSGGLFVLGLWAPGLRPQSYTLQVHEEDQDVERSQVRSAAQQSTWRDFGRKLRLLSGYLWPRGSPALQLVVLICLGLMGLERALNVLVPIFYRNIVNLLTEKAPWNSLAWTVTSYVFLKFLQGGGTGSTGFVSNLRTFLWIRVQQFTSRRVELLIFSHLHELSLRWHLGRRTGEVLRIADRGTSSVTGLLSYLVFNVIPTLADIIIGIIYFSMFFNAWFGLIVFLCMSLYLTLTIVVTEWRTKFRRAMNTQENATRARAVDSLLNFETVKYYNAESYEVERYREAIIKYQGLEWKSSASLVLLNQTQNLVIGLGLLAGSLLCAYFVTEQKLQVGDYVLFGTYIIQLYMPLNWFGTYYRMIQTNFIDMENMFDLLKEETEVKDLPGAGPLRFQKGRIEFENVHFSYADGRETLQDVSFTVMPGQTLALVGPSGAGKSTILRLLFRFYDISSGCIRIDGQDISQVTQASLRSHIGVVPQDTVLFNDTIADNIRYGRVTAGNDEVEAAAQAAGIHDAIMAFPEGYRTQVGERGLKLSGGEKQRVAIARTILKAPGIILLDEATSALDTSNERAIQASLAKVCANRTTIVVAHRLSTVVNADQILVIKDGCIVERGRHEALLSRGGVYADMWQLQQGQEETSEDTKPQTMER
# MsrA act confirm: bovine MsrA activators, retest, confirmation, biochemical, absorbance, HTS | purified bovine MsrA, absorbance read-out | hit rate 12% among 1,000 | activation, % at 10.6 µM | shares compounds with bovine MsrA act; in the data active = activation above about 4%;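 also: enzyme coupled to thioredoxin and thioredoxin reductase with NADPH; 0% = vehicle wells and 100% = reference activator wells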
# Numbers without * were called inactive; x = no result given.
SMILES,SMARCA2 act,bovine MsrA act,MsrA inh,ABCB6 inh MLPCN,MsrA act confirm
C/C(=N\NC(=O)Cn1ccc(C(F)(F)F)n1)c1ccc(N2CCOCC2)cc1,-3,-5,3,99,x
O[C@H](COc1cc(F)cc(F)c1)CN1CCC(C(O)(c2ccccc2)c2ccccc2)CC1,-4,x,x,x,x
CN(C)c1nc(OCCNC(=O)Nc2ccccc2)nc(N2CCOCC2)n1,-3,16*,0,98,-1
COc1cccc(C2=Cc3ccc(F)cc3C(CC(C)=O)N2c2ccc(C#CC3(O)CCCCC3)cc2)c1 (centres undefined),-12,8.1*,1,95,-2
Cc1cccc(C)c1NC(=O)C1(C)CCC(=O)N1c1cc(C(C)(C)C)nn1C (centres undefined),-1,-3,-1,99,x
C=CCc1ccccc1OCC(O)CN1CCN(c2ccc(C)cc2)CC1 (centres undefined),1,9.3*,0,97,-3
O=[N+]([O-])c1ccc(Sc2nc3ccccc3o2)c([N+](=O)[O-])c1,-11,7.7*,2,96,2
CC1CCCC(NC(=O)COC(=O)c2ccc([N+](=O)[O-])s2)C1C (centres undefined),-2,21*,2,94,5.4*
CCCc1cc(NCCOCCO)n2c(nc3ccccc32)c1C#N,0,-6,1,94,x
O=C(Nc1nnc([C@H]2C[C@H](O)[C@@H](CO)O2)s1)Nc1ccc(F)cc1F,0,7.8*,0,96,-2
NC1=C(Cl)C(=O)c2ccc(S(N)(=O)=O)cc2C1=O,-12,24*,1,87,14*
CCOc1ccc(C(=O)NC2CCN(C(=O)NCc3ccccc3)CC2)cc1,3,9.6*,0,101,-1
COCc1cc(=O)[nH]c(=S)[nH]1,-3,9.9*,1,99,5.0*
O=[N+]([O-])c1cc(/C=N/O)ccc1N1CCCC1,-1,-4,3,106,x
Cc1ccc(N=Nc2cc(C)ccc2O)c(C)c1,2,10*,-1,102,0
Cc1cccc(N(CC(=O)NC2CCCC2)C(=O)CCCC(=O)Nc2ccccn2)c1,0,7.7*,-1,96,0
O=C(COc1ccc2cc(Br)ccc2c1)N1CCOCC1,-1,13*,-1,98,-4
COc1ccccc1OC(=O)c1ccc2nsnc2c1,-6,16*,1,98,3
C=CCN1C(=O)[C@@H](CC(=O)NCC23CC4CC(CC(C4)C2)C3)[C@]2(C(=O)OCC)CCCCC/C=C/12,-3,x,x,x,x
CCOCCCN(Cc1ccco1)C(=O)c1cc2c(=O)[nH]c3ccc(C)cc3c2s1,-6,0,2,102,x
COc1ccc(NC(=O)c2ccc([N+](=O)[O-])cc2[N+](=O)[O-])c(OC)c1,-4,11*,2,104,1
O=C(c1cccnc1)N1CCN(C(=O)c2cccc(Cl)c2)CC1,-3,0,-1,98,x
CCN(CC)C(=O)CC[C@H]1CC[C@]2(CCCN(C(=O)c3ccno3)C2)O1,1,x,x,x,x
CC(=O)N(Cc1cc(=O)[nH]c2ccccc12)c1ccccc1,-4,0,0,102,x
Cc1csc(SCC(=O)c2c(N)n(C)c(=O)n(C)c2=O)n1,6,9.7*,0,99,-2
SMILES,SMARCA2 act,bovine MsrA act,MsrA inh,ABCB6 inh MLPCN,MsrA act confirm
CC(C)(O)CN(CCCNC(=S)Nc1ccccc1)C(=S)Nc1ccccc1,3,14*,0,91,0
COc1ccc(CN(CC#Cc2ccc(C)cc2)C(N)=NC(=O)CCc2ccccc2)c(OC)c1,-5,x,x,x,x
Cc1ccc2ccccc2c1C(O)c1ncc(-c2ccc(Cl)cc2)[nH]1 (centres undefined),-2,-8,0,105,x
Cc1ccccc1C(=O)NCCCCc1ccccc1,1,8.7*,0,101,2
N#Cc1cnn(-c2ccc([N+](=O)[O-])cc2[N+](=O)[O-])c1N,-1,8.3*,0,95,2
O=C(Nc1ccc2c(c1)OCCO2)C1c2ccccc2OCC(=O)N1CCc1c[nH]c2ccccc12 (centres undefined),-2,8.0*,0,98,-2
CCOc1cccc(C(c2c(C)n(C)n(-c3ccccc3)c2=O)c2c(C)n(C)n(-c3ccccc3)c2=O)c1OC,-2,13*,0,100,-1
O=c1c(-c2cc3ccccc3[nH]2)nc2ccccc2n1C(CCc1ccccc1)c1nc2ccccc2[nH]1 (centres undefined),1,x,0,x,x
COCCCNC(=O)C[C@H]1C[C@@]2(C(=O)OC)C(=C[C@H](C3CCCC3)O[C@@H]2C)N(CCC2=CCCCC2)C1=O,-2,x,x,x,x
COC(=O)[C@]12C[C@H](CC(=O)NCc3ccccc3)C(=O)N(Cc3ccco3)C1=C[C@H](COCc1ccccc1)O[C@@H]2C,-2,x,x,x,x
Cc1ccc(S(=O)(=O)N2CCC(C(=O)OCC(=O)N3CCc4ccccc43)CC2)cc1,-1,8.4*,-1,98,0
O=C(CCCc1ccccc1)Nc1ccccc1[N+](=O)[O-],5,-2,0,97,x
COc1ccc(NC(=O)COC(=O)Cc2coc3cc(OC)ccc23)c(OC)c1,2,8.0*,0,99,-1
O=[N+]([O-])c1cccc2c(N3CCCC3)ccnc12,-7,20*,2,102,12*
COc1ccccc1CNC(=O)CCNC(=O)Cn1cnc2ccccc2c1=O,-3,8.8*,-1,102,0
COc1cc(Cl)ccc1OCc1cc(C(=O)N2CCCCCCC2)no1,-2,-4,0,107,x
CNC(=S)N1N=C(c2ccc(C)cc2)CC1c1ccc(OC)cc1 (centres undefined),-1,-2,4,97,x
O=C(N/N=C/c1cccs1)C1COc2ccccc2O1 (centres undefined),1,8.6*,1,92,-2
CCOC(=O)c1[nH]c2ccc(F)cc2c1NC(=O)CN1CCN(C/C=C/c2ccccc2)CC1,-2,10*,0,106,-1
COc1ccc(NC(=O)COC(=O)c2ccc(N3CCCC3=O)cc2)cc1,-2,0,0,95,x
CCN1CCN(C(=O)Nc2ccc(Cc3ccc(NC(=O)N4CCN(CC)CC4)cc3)cc2)CC1,-1,8.2*,1,106,1
Cc1ccc(S(=O)(=O)Nc2cccc3cccnc23)cc1,-11,11*,-1,101,-2
COc1ccc(NS(=O)(=O)c2cc(NC(=O)c3ccc(F)cc3)ccc2OC)cc1,-2,9.7*,-1,102,0
Cn1c(SCCOc2ccccc2Cl)nnc1-c1ccncc1,-2,8.5*,-2,103,0
O=S1(=O)CC2c3ccccc3CN2CN1C1CCCC1 (centres undefined),5,x,x,x,x
CC(C)C[C@@H]1COc2cccc(F)c2S(=O)(=O)N1C,1,x,x,x,x
COc1cc(/C=C2\NC(=O)NC2=O)cc(Br)c1OC,-3,-1,4,93,x
